# Bioassay records deposited in PubChem BioAssay by several laboratories.
# VLA-4 inh: inhibition in a human VLA-4 binding assay. P13612. VLA-4 expressing cells, ligand binding flow cytometry. inhibition, % (about 7 µM as worked out from the volumes in the protocol). 330,000 compounds, 0.2% hits. AID 2557; in the data active = inhibition above about 50%
# CHT PAM: allosteric activators of human choline transporter CHT. Q9GZV3. 310,000 compounds, 0.49% hits. AID 488977. B-score at 10 µM. CHT-expressing cells, membrane potential dye, choline EC20; hits give high values; LV-AA mutant CHT in HEK293 cells;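 active = initial fluorescence not abnormally high and integrated response B-score, plate-corrected, over 3 SD above library mean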
# Target sequence (Q9GZV3 whole entry, looked up): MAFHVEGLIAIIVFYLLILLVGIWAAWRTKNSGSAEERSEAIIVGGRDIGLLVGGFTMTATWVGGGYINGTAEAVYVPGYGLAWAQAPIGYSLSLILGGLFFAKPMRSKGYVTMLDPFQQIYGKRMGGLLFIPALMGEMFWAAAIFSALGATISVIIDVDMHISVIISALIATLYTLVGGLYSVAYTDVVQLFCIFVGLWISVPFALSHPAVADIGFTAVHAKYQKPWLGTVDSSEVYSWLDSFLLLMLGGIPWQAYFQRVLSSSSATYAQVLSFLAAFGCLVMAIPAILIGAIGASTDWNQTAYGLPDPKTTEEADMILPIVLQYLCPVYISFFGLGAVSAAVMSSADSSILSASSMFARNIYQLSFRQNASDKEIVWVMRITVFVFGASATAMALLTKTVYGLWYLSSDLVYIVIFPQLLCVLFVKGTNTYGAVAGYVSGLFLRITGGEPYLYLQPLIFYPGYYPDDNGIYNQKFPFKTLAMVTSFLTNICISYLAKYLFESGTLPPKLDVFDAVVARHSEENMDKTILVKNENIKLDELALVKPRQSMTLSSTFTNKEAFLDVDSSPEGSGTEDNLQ
# HIF act: HIF pathway transcriptional activation | U2OS HRE-luciferase reporter, luminescence; normalized: DMSO 0%, desferrioxamine 100% | activation, % at 7.5 µM (by protocol) | 300,000 compounds, 0.32% hits | AID 1910;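 active = mean activation of at least 10% of the iron chelator positive control signal, with at least half of replicates also reaching 10%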
# CHT inh: human CHT choline transport inhibition | Q9GZV3 | CHT-expressing cells, membrane potential dye, choline response; hits give low values | B-score at 10 µM | 310,000 compounds, 0.86% hits;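 active = B-score over 3 SD under the library average, and starting fluorescence ratio not unusually high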;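 also: choline stimulus applied at its EC90 after an EC20 pre-addition; B-score computed on integrated fluorescence ratio after choline addition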
# Platelet DG rel: modulates dense granule release in human platelets | human platelet-rich plasma, SFLLRN dense granule ATP release, luminescence | inhibition, %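 (compounds screened at 7.5 µM in platelet-rich plasma)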 | 300,000 compounds, 0.22% hits | AID 1663;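 active = mean replicate score, as percent of positive control, at or above 50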
# AI-2 QS mod: modulates the Vibrio harveyi AI-2 quorum sensing system; Vibrio harveyi JMH597 AI-2 luminescence/OD600 ratio, 9 h; hits give low values; strain lacks LuxN and CqsS sensors; 0 = neutral-control median; activity change, % at 7.5 µM; 300,000 compounds, 0.4% hits; in the data active = activity change below about -75%, passing the limit was not always enough;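 also: luminescence divided by OD600 gain over 9 h not by final OD600 alone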
# CHT block conf: confirmation of human choline transporter CHT inhibitors. 2,400 compounds, 70% hits. CHT-expressing cells, choline membrane potential dye; LV-to-AA substituted CHT, HEK293 cells. CHT activity remaining % of control (hits give low values), % at 10 µM. shares compounds with CHT inh;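 active = choline transporter activity left, mean of duplicates at 10 µM, below buffer-only control mean minus 3 SD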;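 also: depolarization triggered by choline at its EC90 following an EC20 pre-addition; 0% = hemicholinium-3 full block and 100% = buffer-only control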
# HEK293 MPD ctr: activity in parental HEK293 cells lacking CHT | shares compounds with CHT inh | membrane potential dye, choline response; active = decrease or increase beyond buffer ±3SD | membrane potential ratio readout (active if shifted either direction beyond buffer ±3SD; no single direction) at 10 µM | 2,400 compounds, 4% hits | AID 493222;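 also: parental cells lack the transporter so any hit is non-specific; ratio is peak minus trough fluorescence over baseline after EC90 choline challenge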
# Starred values were filed as active, the others as inactive; i = inactive; nt = not tested or not shown. Shown are actives, neighbours in structure and some others; about 2.2% of the full set was active somewhere.
SMILES,VLA-4 inh,CHT PAM,HIF act,CHT inh,Platelet DG rel,AI-2 QS mod,CHT block conf,HEK293 MPD ctr
COc1ccc(-n2c(SCc3cn4c(C)cccc4n3)nc3ccccc3c2=O)cc1OC,1,i,-1,i,5,28,nt,nt
Cc1cnc(C)c(N2CCN(Cc3nc(-c4cccc(F)c4F)oc3C)CC2)n1,0,i,0,-7.2*,2,-7,29%*,i
O=C(O)/C(=C\c1ccc(-c2ccccc2[N+](=O)[O-])o1)c1ccccc1,-7,i,-1,-5.6*,-8,2,i,i
COc1ccc(C2CC(c3ccc(Br)cc3)=NN2C(=O)CN2CCCC2)cc1 (stereo not drawn),19,i,0,-7.1*,-1,25,56%*,i
Cc1ccc(S(=O)(=O)N2[C@@H](c3ccc(Cl)cc3)C(C(=O)O)=CC[C@H]2c2ccc(Cl)c(Cl)c2)cc1,-5,i,nt,-6.2*,nt,nt,65%*,i
Cc1ccc(OC(C)C(=O)N(C)Cc2ccccc2)c([N+](=O)[O-])n1 (stereo not drawn),-1,i,0,i,-3,18,nt,nt
CN(CCC#N)C(=O)CC(Cc1ccccc1)C1CCOC(C)(C)C1 (stereo not drawn),4,i,0,-6*,0,17,i,i
COc1ccc(C2CC(=O)Oc3c(C(CCN4CCCCC4)c4ccc(N(C)C)cc4)c(OC)cc(OC)c32)cc1 (stereo not drawn),nt,i,1,-5.9*,1,12,47%*,i
C=C1CC[C@H](O)C/C1=C/C=C1\CCC[C@]2(C)[C@@H]([C@H](C)/C=C/[C@H](C)C(C)C)CC[C@@H]12,15,i,nt,i,nt,nt,nt,nt
CN1CCN(c2ncccc2S(=O)(=O)N2CCCCC2)CC1,-1,i,0,i,6,22,nt,nt
CCOc1cc(/C=N/NC(N)=O)cc(Br)c1OCC(=O)Nc1cccc2ccccc12,-8,i,-1,i,6,28,nt,nt
Cc1[nH]n(-c2ccccc2)c(=O)c1N=Nc1c(O)cc(S(=O)(=O)N(C)C)c2ccccc12,14,i,0,-8.5*,9,1,34%*,i
Cc1cccc(C(=O)Nc2cccc(OCC(=O)O)c2)c1,-4,i,0,-5*,2,23,57%*,i
CC1CCC(NC(=O)c2cccc(S(=O)(=O)N3CCN(c4ccc(F)cc4)CC3)c2)CC1 (stereo not drawn),-5,i,1,-5.6*,3,18,i,i
O=C(CSc1nn(-c2ccc(F)cc2)c(=S)s1)NCC1CCCO1 (stereo not drawn),3,i,0,-5.4*,-2,25,i,i
CC(C)Cn1c(N)c(C(=O)COC(=O)c2ccccc2Cl)c(=O)n(C)c1=O,2,i,0,-10*,2,4,i,i
COc1cccc(C2CC(=O)Nc3cc4c(cc32)CCC4)c1 (stereo not drawn),7,i,-2,i,7,20,nt,nt
COc1ccc(S(=O)(=O)N2CCCCC2)cc1NC(=O)CCOc1cc(C)ccc1C,18,nt,nt,nt,nt,nt,nt,nt
COc1cccc(CN2CCNC(=O)C2CC(=O)NCc2cn3ccc(C)cc3n2)c1OC (stereo not drawn),-2,i,0,i,-2,-3,nt,nt
CCOC(=O)c1c(C)n(C)c2ccc(OC)c(NC(=O)CN3CCSCC3)c12,-1,i,0,i,11,5,nt,nt
Cc1cccc(N2CCN(C(=O)COc3cc(=O)n(C)c4ccccc34)CC2)c1C,-12,i,0,-13*,-4,-7,31%*,i
CCCOc1ccccc1/C=C1\SC(N2CCCCC2)=NC1=O,7,i,-11,i,9,1,nt,nt
COc1ccc(C(=O)N(C)C2CCCc3ccccc32)cc1OC1CCN(C(C)C)CC1 (stereo not drawn),6,i,1,-10*,1,34,15%*,i
CCCCCc1nc2sc3c(c2c(=O)n1NC(=O)c1ccc([N+](=O)[O-])cc1)CC(C)(C)OC3,10,i,0,-12*,15,-15,28%*,i
CN(Cc1ccc(Cl)cc1)C(=O)COC(=O)CSc1ccc([N+](=O)[O-])cc1,3,nt,nt,nt,nt,nt,nt,nt
SMILES,VLA-4 inh,CHT PAM,HIF act,CHT inh,Platelet DG rel,AI-2 QS mod,CHT block conf,HEK293 MPD ctr
Cc1ccc(N(CC(=O)NCc2ccco2)C(=O)CCC(=O)Nc2nccs2)c(C)c1,-8,i,-1,i,3,nt,nt,nt
Cc1cc(C)c(C#N)c(SCS(=O)Cc2ccccc2)n1 (stereo not drawn),-19,i,nt,-5.9*,10,2,i,i
OC(CN1CC=C(/C=C/c2ccc(Br)cc2)CC1)c1ccccc1 (stereo not drawn),3,i,0,i,-2,0,nt,nt
O=C(Nc1ccc(Cl)cc1F)c1ccc2c(c1)C(=O)N(Cc1ccncc1)C2=O,-1,nt,nt,nt,nt,nt,nt,nt
COc1ccc(C(=O)NC2CCCc3ccccc32)cc1Br (stereo not drawn),-2,i,1,i,-7,18,nt,nt
CC(C)OC(=O)c1cccc(-c2ccc(C=O)o2)c1,-14,i,0,-5.2*,6,38,56%*,i
CCCn1c(C(=O)OC)cc2c1ccn2-c1ccc(F)cc1,5,i,0,i,4,14,nt,nt
O=C(Cn1[nH]c(=O)c2ccccc2c1=O)OCC(=O)N1CCc2ccccc2C1,12,i,-1,-5.4*,0,27,i,i
C[C@H](CO)N1C[C@H](C)[C@@H](CN(C)C(=O)Nc2ccc3c(c2)OCO3)Oc2ccc(NC(=O)NC3CCCCC3)cc2C1=O,9,nt,nt,nt,nt,nt,nt,nt
CN1CCCN(C(=O)CNC(=O)c2ccccc2Br)CC1,-10,nt,nt,nt,nt,nt,nt,nt
CCOc1ccc2nc(Cl)c(CN(C(C)=O)C3CCCCC3)cc2c1,0,i,0,-5.5*,-1,0,i,i
Nc1ncnc2c1ncn2C1OC(C(=O)NC2CC2)C(O)C1O (stereo not drawn),41,i,nt,-5.1*,nt,nt,44%*,i
O=C(CN1CCN(Cc2ccccc2)CC1)N1CCCc2ccccc21,-5,i,-2,i,1,8,nt,nt
CC1=C(C(=O)N2CCCC(CCC(=O)NCc3ccccc3F)C2)OCCO1 (stereo not drawn),3,i,0,-6.1*,-2,15,i,i
CC(C)CS(=O)(=O)C1=NSC2=NC(=O)/C(=C\c3ccc(OC(=O)c4ccco4)cc3)C(=N)N21,8,i,0,-6.9*,0,13,65%*,i
COc1ccc(-c2nc3cc([N+](=O)[O-])ccc3o2)cc1,17,i,0,-5.2*,-1,25,i,i
CC(C)(C)C(=O)Nc1ccc(S(=O)(=O)Nc2ccccn2)cc1,8,i,0,i,0,23,nt,nt
